# Measurements reported in PMC12864922, “TDP-43 directly inhibits mRNA accumulation in neurites through modulation of mRNA stability”.
# Over roughly 9,900 sequences, “r (bound/input frequency ratio)” has its median near 0.7; the highest 2% begin near 6.5. What follows is part of a selection rich in the highest values, with near analogues and random picks from the rest.
# B1: ENSMUSG00000042529.153|Kcnj12 (ssRNA)
# RNA: GGGAGUUCUACAGUCCGACGAUCGCUUCGAUAUCCGCAUGCUAAUAGGAAACACCAGAGUGGGUGCUUCUUAGAAAAGGACACUCAGGAAAUUAGUAUGGGGUCUGGGUCCCACAUCCCCAGGAAGUGGGUCAGCCCCACGUCCCCCGCUGGACUCACAGCUUGAGUUGUGCCUUAGAGACUCUGGUUGUCUGGCUUCCGUCAUUUCUGGUUUUCUCAGACUUGUUUAAUCUUUCCCUACUGCCCUAAGUCCACUCAUGAAGCUCCCCAGGCCCUUCUGAGAUUGCAGAGGCUGCUUGCUCAUCUCUUGCGGUCGCACUAGUGUGGAAUUCUCGGGUGUCAAGG
# B2: ENSMUSG00000058297.4|Spock2 (ssRNA)
# RNA: GGGAGUUCUACAGUCCGACGAUCGCUUCGAUAUCCGCAUGCUAGGAGACAGAAGAGGCAGGGGAGGAGGCCGAGGAGGAGGAGGGUGAGGCGGGUGAGGCAGAUGAUGGAGGCUACAUCUGGUAGAUAGCCCUCGACGGCCUCGGCAGGCCAGGGUGCCGACGGCCAGAAAGACAGGCCAGAAGAGACCUGGACAACAGCAGGCAACUUAGCAAAUGGAUCCGGAAGUCAGUGCGGAGGACCCUGGCUCCAGUGGGGGAGGACUGGGGAGUGUGGCUUGUGUGUAUGUGUGAUAUGAGAUGUGCUCUUGCGGUCGCACUAGUGUGGAAUUCUCGGGUGUCAAGG
# B3: ENSMUSG00000058297.6|Spock2 (ssRNA)
# RNA: GGGAGUUCUACAGUCCGACGAUCGCUUCGAUAUCCGCAUGCUAGGCAGGGGAGGAGGCCGAGGAGGAGGAGGGUGAGGCGGGUGAGGCAGAUGAUGGAGGCUACAUCUGGUAGAUAGCCCUCGACGGCCUCGGCAGGCCAGGGUGCCGACGGCCAGAAAGACAGGCCAGAAGAGACCUGGACAACAGCAGGCAACUUAGCAAAUGGAUCCGGAAGUCAGUGCGGAGGACCCUGGCUCCAGUGGGGGAGGACUGGGGAGUGUGGCUUGUGUGUAUGUGUGAUAUGAGAUGUGUGUGUAUGAUGUCUCUUGCGGUCGCACUAGUGUGGAAUUCUCGGGUGUCAAGG
# B4: ENSMUSG00000058297.8|Spock2|203:207;211:224;233:244 (ssRNA)
# RNA: GGGAGUUCUACAGUCCGACGAUCGCUUCGAUAUCCGCAUGCUAGGCCGAGGAGGAGGAGGGUGAGGCGGGUGAGGCAGAUGAUGGAGGCUACAUCUGGUAGAUAGCCCUCGACGGCCUCGGCAGGCCAGGGUGCCGACGGCCAGAAAGACAGGCCAGAAGAGACCUGGACAACAGCAGGCAACUUAGCAAAUGGAUCCGGAAGUCAGUGCGGAGGACCCUGGCUCCAGUGGGGGAGGACUGGGGACACACGCUACACACAUACACACAUAUGAGAACACACACAUACAUGUGAGAUGUGAGUGCUCUUGCGGUCGCACUAGUGUGGAAUUCUCGGGUGUCAAGG
# B5: ENSMUSG00000058297.8|Spock2 (ssRNA)
# RNA: GGGAGUUCUACAGUCCGACGAUCGCUUCGAUAUCCGCAUGCUAGGCCGAGGAGGAGGAGGGUGAGGCGGGUGAGGCAGAUGAUGGAGGCUACAUCUGGUAGAUAGCCCUCGACGGCCUCGGCAGGCCAGGGUGCCGACGGCCAGAAAGACAGGCCAGAAGAGACCUGGACAACAGCAGGCAACUUAGCAAAUGGAUCCGGAAGUCAGUGCGGAGGACCCUGGCUCCAGUGGGGGAGGACUGGGGAGUGUGGCUUGUGUGUAUGUGUGAUAUGAGAUGUGUGUGUAUGAUGUGAGAUGUGAGUGCUCUUGCGGUCGCACUAGUGUGGAAUUCUCGGGUGUCAAGG
# B6: ENSMUSG00000058297.10|Spock2 (ssRNA)
# RNA: GGGAGUUCUACAGUCCGACGAUCGCUUCGAUAUCCGCAUGCUAGGAGGGUGAGGCGGGUGAGGCAGAUGAUGGAGGCUACAUCUGGUAGAUAGCCCUCGACGGCCUCGGCAGGCCAGGGUGCCGACGGCCAGAAAGACAGGCCAGAAGAGACCUGGACAACAGCAGGCAACUUAGCAAAUGGAUCCGGAAGUCAGUGCGGAGGACCCUGGCUCCAGUGGGGGAGGACUGGGGAGUGUGGCUUGUGUGUAUGUGUGAUAUGAGAUGUGUGUGUAUGAUGUGAGAUGUGAGUGUGUGAUGUGAGACUCUUGCGGUCGCACUAGUGUGGAAUUCUCGGGUGUCAAGG
# B7: ENSMUSG00000058297.9|Spock2 (ssRNA)
# RNA: GGGAGUUCUACAGUCCGACGAUCGCUUCGAUAUCCGCAUGCUAGGAGGAGGAGGGUGAGGCGGGUGAGGCAGAUGAUGGAGGCUACAUCUGGUAGAUAGCCCUCGACGGCCUCGGCAGGCCAGGGUGCCGACGGCCAGAAAGACAGGCCAGAAGAGACCUGGACAACAGCAGGCAACUUAGCAAAUGGAUCCGGAAGUCAGUGCGGAGGACCCUGGCUCCAGUGGGGGAGGACUGGGGAGUGUGGCUUGUGUGUAUGUGUGAUAUGAGAUGUGUGUGUAUGAUGUGAGAUGUGAGUGUGUGAUCUCUUGCGGUCGCACUAGUGUGGAAUUCUCGGGUGUCAAGG
# Target: TDP-43 (Homo sapiens, UniProt Q13148 1-414)
# Experiment: RNA Bind-n-Seq with designed 260-mer pool; 25 mM Tris-HCl, 150 mM KCl, 3 mM MgCl2, BSA (printed 500 mg/mL), 20 units/mL SUPERase IN; pH not stated; 500 nM RNA pool, 1 h, 4 C; TDP-43 5, 50, 500 nM; high values mean tight binding
# Conditions: protein: recombinant; tags: SBP (GST cleaved off with PreScission; pGEX-GST-SBP)
# Method in brief: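 In 25 mM Tris-HCl, 150 mM KCl, 3 mM MgCl2, BSA and SUPERase IN, 500 nM of an in vitro-transcribed 260-nt 3′ UTR oligo pool was incubated for 1 h at 4 °C with SBP-tagged TDP-43 (5, 50 or 500 nM) captured on streptavidin beads. RNA remaining after washes was biotin-eluted, reverse transcribed, PCR-amplified and sequenced. Binding, R, is the bound-sample abundance of each oligo, normalized to mapped reads, divided by its abundance in input. Each duplicate used a separate, independent protein batch.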
# TDP-43, sequence (Q13148 whole entry): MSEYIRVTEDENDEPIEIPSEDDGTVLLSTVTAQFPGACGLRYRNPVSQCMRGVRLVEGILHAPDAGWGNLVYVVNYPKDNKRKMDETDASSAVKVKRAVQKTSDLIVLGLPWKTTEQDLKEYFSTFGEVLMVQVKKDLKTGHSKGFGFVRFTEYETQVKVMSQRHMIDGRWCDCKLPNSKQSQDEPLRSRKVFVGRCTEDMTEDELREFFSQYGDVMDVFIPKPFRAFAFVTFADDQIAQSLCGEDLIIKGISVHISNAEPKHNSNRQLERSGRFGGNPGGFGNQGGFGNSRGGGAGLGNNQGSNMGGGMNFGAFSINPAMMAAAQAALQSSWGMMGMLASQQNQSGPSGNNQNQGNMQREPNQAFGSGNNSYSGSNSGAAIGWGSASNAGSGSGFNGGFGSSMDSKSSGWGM
row,Binder,binding signal
1,B1,0.587 R (bound/input frequency ratio)
2,B2,6.81 R (bound/input frequency ratio)
3,B3,4.92 R (bound/input frequency ratio)
4,B4,2.32 R (bound/input frequency ratio)
5,B5,6.51 R (bound/input frequency ratio)
6,B6,6.91 R (bound/input frequency ratio)
7,B7,5.99 R (bound/input frequency ratio)
